Compound activity: PubChem BioAssay, National Center for Advancing Translational Sciences (NCATS)
Shown are actives, neighbours in structure and some others; about 21% of the full set was active somewhere.
Shiga inhibitor: inhibitors of Shiga toxin in Vero cells; Vero cells, Shiga toxin protein synthesis inhibition reporter; inhibition, % at 38.7 µM; 9.2% of 290,000 active; in the data active means inhibition mostly above about 28%, no sharp cut-off; inactive means mostly below about 43%; further: 0% is about no effect
Pf growth 48h: inhibits P. falciparum growth in the first generation, 48 h | P. falciparum luciferase growth in erythrocytes, 48 h | Potency, µM (highest dose often 28.7 µM), for the others: top-dose activity change, negative = inhibition, actives largely listed as inhibitors | 5.9% of 310,000 active; further: potency means the concentration at half of the fitted maximal effect; on the % scale 0 is the no-effect control and ±100 the full control effect
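A one-generation exposure of luciferase-tagged malaria parasites in RPMI 1640/Albumax erythrocyte culture, 37 C and 5% CO2. Inhibition is inferred from decreased luminescence after adding detection reagent.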
NS1 inh: influenza NS1 inhibition | Potency, µM (top dose mostly 46.1 µM), for the others: at the highest dose activity, positive = more growth | 0.4% of 270,000 active | AID 2326; calls by dose curve; further: potency means the concentration at half of the fitted maximal effect; actives are rising curves; nearly all actives have a fitted effect of over 50% in size
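Compounds were scored for reversing the slow growth caused by influenza A NS1 in S. cerevisiae, measured by optical density at 600 nm. Assay medium contained 2% galactose at pH 6.0; NS1-free yeast of the same strain were the positive control.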
CHX counter: counter-screen hit for Shiga toxin inhibitors, cycloheximide. cell reporter, cycloheximide protein synthesis inhibition counterscreen. max response, %. 12% of 300,000 active. AID 2314; in the data active means max response mostly above about 13%, no sharp cut-off; inactive means mostly below about 14%; further: read at 38.3 µM for the half of the compounds with a filed dose; 0% is about no effect
Pf growth 96h: P. falciparum growth inhibition at 96 hours; P. falciparum luciferase reporter growth, 96 h; Potency, µM (series often up to 28.7 µM), without a hit: top-dose activity change, negative = inhibition, usual class: inhibitors; 6.9% of 320,000 active; further: potency means the concentration at half of the fitted maximal effect; on the % scale 0 is the no-effect control and ±100 the full control effect
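P. falciparum expressing integrated firefly luciferase grown in erythrocytes (2% hematocrit, 0.05% parasitemia final) with compounds for 96 hours at 37 C, 5% CO2. Growth inhibition read as loss of luminescence after adding luciferase detection reagent.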
Sm TGR block: blocks Schistosoma mansoni thioredoxin glutathione reductase. Q962Y6. purified TGR, DTNB reduction, TNB absorbance 405 nm. Potency, µM (top dose mostly 114 µM), for the others: top-dose activity change, negative = inhibition, usual class: inhibitors. 3% of 360,000 active. AID 485364; further: potency means the concentration at half of the fitted maximal effect; on the % scale 0 is the no-effect control and ±100 the full control effect; nearly all actives have a fitted effect of over 60% in size
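First, TGR (20 nM dispensed) and NADPH were mixed with compound. Second, a 15 min room-temperature incubation followed. Third, further NADPH and then DTNB were added to start the reaction. Finally, TNB absorbance was monitored kinetically.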
Numbers without * were called inactive; i = inactive; ? = inconclusive; . = no result shown; [ ] = another dose, or the depositor's remark. Unless noted, the call rests on the fitted dose curve; in most records, active means well fitted curve in the direction sought with a large enough effect; inconclusive means small, poorly fitted or top-dose-only effect, or another doubt; inactive means no such curve, though single readings can be large; an effect the other way counts as inactive or inconclusive.

SMILES	Shiga inhibitor	Pf growth 48h	NS1 inh	CHX counter	Pf growth 96h	Sm TGR block
Cc1ccccc1OCC(O)Cn1c(N2CCCCC2)nc2c1c(=O)[nH]c(=O)n2C (stereo not drawn)	-5.3	-5.6%	5.0%	11.7	13.7%	-7.1%
Cc1nn(CC(=O)N2CCC(C)CC2)c(=O)c2cc3sccc3n12	.	.	.	.	.	8.9%
COc1cc(NC(=O)COC(=O)Cn2cnc3c2c(=O)n(C)c(=O)n3C)cc(OC)c1	.	-3.3%	.	.	-16.6%	-2.7%
CSCCCNC(=S)N1CCN(S(=O)(=O)c2cccc(C(F)(F)F)c2)CC1	-6.0	10.4µM*	9.9%	-2.9	-93.5%	0.3%
Cc1ccc(CC2C(=O)N(c3ccc(C)cc3)C(=O)C2C)cc1 (stereo not drawn)	80.2*	34.9%	.	47.4*	12.9%	-3.6%
S=C(NC1CCCCC1)N(CCc1nc2ccccc2[nH]1)C1CCCC1	17.6	?	-13.3%	-6.2	13.1µM*	5.3%
COc1ccc(Cn2c(O)c(/C=N/NC(=O)c3ccccc3)c(=O)[nH]c2=O)cc1	74.9*	11.7%	27.7%	37.3*	-27.7%	?
COc1ccc(/C=C2/N=C3CCCCCN3C2=O)cc1OC	11.0*	-12.8%	1.1%	11.5	-20.0%	-29.9%
CCc1ccccc1Nc1nc(-c2cccnc2)cs1	23.0	11.7µM*	-77.1%	18.9*	9.28µM*	0.0%
Cc1ccc(-c2cc(C(=O)Nc3nccs3)c3ccccc3n2)c(C)c1	2.8	?	-3.9%	8.9	1.31µM*	-11.3%
CCOc1ccc2nc(NC(=O)CSc3ccccc3)sc2c1	69.0	5.0%	2.1%	18.4*	.	-13.2%
CCOC(=O)c1c(NC(=O)CSc2nccn2C)sc(C(=O)NC)c1C	.	?	.	.	?	-15.9%
CC(NC(=O)C1CCCN(C(=O)c2ccc(Cl)cc2)C1)c1cccc(C(F)(F)F)c1 (stereo not drawn)	.	13.1µM*	.	.	?	-24.9%
CNS(=O)(=O)c1cc(OCC(N)=O)c(C)cc1Cl	-5.2	19.0%	15.0%	-0.1	.	6.7%
Cc1ccc2[nH]c(C(=O)Nc3ccccc3)cc2c1	.	.	.	.	.	1.1%
Cc1nc2ccccc2c(=O)n1-c1cccc(O)c1	19.8	4.8%	-2.9%	5.7	.	7.2%
COc1cc(NC(=S)Nc2ncccc2C)cc(OC)c1OC	40.7	-25.2%	-0.1%	20.4*	6.7%	.
CCN(CC)CCNC(=O)c1ccc2c(c1)NC(=O)c1ccccc1S2	-4.4	?	-3.5%	1.1	?	-13.0%
COC(=O)c1ccc(/C=C(\C#N)C(=O)NC(C)c2ccccc2)cc1 (stereo not drawn)	-4.9	?	-42.7%	-1.7	?	-23.4%
O=S(=O)(c1ccc(Cl)c(C(F)(F)F)c1)N1CCN(CC(O)COCC2CCCO2)CC1 (stereo not drawn)	-9.1	-11.2%	-1.0%	32.4*	111.7%	-4.8%
Cc1ccc(OCC(=O)Nc2ccc(OCc3cc(=O)n4ccsc4n3)cc2)cc1	.	.	.	.	.	8.1%
Cc1noc(NS(=O)(=O)c2ccc(N/C=C\C(=O)c3ccc(F)cc3)cc2)c1C	90.0*	11.2%	-39.6%	61.0*	-44.9%[1.15 µM]	4.6%
CCOC(=O)C1CCCN(C(=O)CCCn2nc(C)n3c(cc4sccc43)c2=O)C1 (stereo not drawn)	-18.8	.	-6.4%	-11.9	2.94µM*	6.0%
COc1ccc(-c2nc(CS(=O)CC(=O)NCCC3=CCCCC3)c(C)o2)cc1 (stereo not drawn)	81.5	.	-42.0%	30.6*	?	39.8µM*
CC(=O)N/C(=N/c1nc(C)cc(C)n1)Nc1cccc(C)c1	-2.7	7.2%	3.6%	1.2	-16.1%	-5.4%
SMILES	Shiga inhibitor	Pf growth 48h	NS1 inh	CHX counter	Pf growth 96h	Sm TGR block
CCn1c(N2CCN(C(=S)NCCc3ccccc3)CC2)nc2ccccc21	-11.7	1.5%	-39.8%	-1.4	?	14.1%
Cc1cc(Nc2cccc(Cl)c2)n2ncnc2n1	-10.7	-27.0%	-15.2%	-2.3	1.65µM*	-3.4%
CC(=O)Nc1ccc(SCC(=O)OCC(=O)NC(=O)NCc2ccco2)cc1	32.5	-2.6%	-1.9%	2.5	9.28µM*	-2.2%
COc1ccc(NC(=O)Nc2ccc(F)cc2)cn1	34.2*	29.7%	-2.6%	29.3*	-0.1%	19.4%
COc1ccc(Oc2ccc(N/C=C3/CCCC3=O)cc2)cc1	-25.7	?	17.3%	13.5	74.8%	-15.0%
CCOC(=O)N1CCN(Cc2nc(-c3cccs3)no2)CC1	80.5*	78.0%	-1.1%	29.9*	?	-7.2%
Cn1c(CC(=O)Nc2ccccc2Cl)nnc1SCC(=O)NC1=NCCS1	1.3	17.2%	1.0%	-3.2	0.7%	-11.3%
COCCCN(CC(=O)Nc1ccc(N2CCOCC2)cc1)S(=O)(=O)c1ccc(Cl)cc1	-10.9	-0.1%	.	-2.3	-6.7%	48.5%
COc1ccc(NC(=O)C2=CC(c3ccc4c(c3)OCO4)=NS(=O)(=O)N2C)cc1OC	.	.	.	.	.	-0.9%
COCCn1cc(C(=S)N2CCCCC2)c2ccccc21	-4.9	-18.2%	0.2%	2.1	29.3%	6.6%
CCOc1ccc(N=Nc2c(N)[nH][nH]c2=O)cc1	68.5*	247.6%	19.2%	78.2*	105.3%	5.3%
O=C(CCCN1CCOCC1)c1ccc2c(c1)OCCO2	75.6	114.5%	-5.0%	32.4*	69.0%	-22.2%
O=C(CSc1nccn1-c1ccccc1)c1ccc(Br)cc1	39.2*	-2.2%	12.9%	15.7*	29.6%	-29.0%
Cc1ccc(-c2nnn(CC(=O)N3c4ccccc4CCc4ccccc43)n2)cc1	7.9	10.4µM*	?	-1.3	?	-0.1%
Cc1nc2nc(SCC(=O)NC3CCC(C)CC3)nn2c(C)c1Cc1ccccc1 (stereo not drawn)	.	.	.	.	.	-13.9%
COc1cc(NC(=O)c2nc3nc(C)cc(C(F)F)n3n2)c(OC)cc1Cl	.	.	.	.	.	1.0%
CCOC(=O)C1(CCCc2ccccc2)CCN(Cc2nccn2CC)CC1	5.5	10.4µM*	-7.8%	-0.6	?	2.0%
CCCNC(=O)NS(=O)(=O)c1ccc(Cl)cc1	-10.0	11.8%	-0.4%	-3.4	-16.4%	-18.4%
CC(=O)c1cccc(NC(=O)c2ccc3c(c2)C(=O)N(Cc2cccnc2)C3=O)c1	-46.9	13.4%	3.3%	-1.9	87.5%	-23.3%
O=C(COC(=O)c1cccc(S(=O)(=O)N2CCc3ccccc3C2)c1)NCc1ccco1	-5.8	-0.1%	-0.2%	0.5	7.3%	28.2µM*
CCCCN(C)C(=O)c1cc2cc3ccc(OC)cc3nc2s1	56.6*	114.3%	-57.0%	25.1*	26.9%	14.2%
CCc1ccc(S(=O)(=O)c2nnn3c2nc(N(C)Cc2ccccc2)c2cc(Cl)ccc23)cc1	.	.	.	.	.	10.8%
COc1ccc(Cn2c(O)c(/C=N/NC(=O)c3ccncc3)c(=O)[nH]c2=O)cc1	-6.1	13.0%	-6.4%	-3.0	18.8%	?
